# Compound activity as filed in PubChem.
# Lassa entry inh – qHTS for Inhibitors of binding or entry into cells for Lassa Virus | Lassa virus pseudotype entry inhibition, cell reporter | Potency, µM (titrated, usually from 37.9 µM), for inactives: at the top dose activity change, negative = inhibition, actives largely listed as inhibitors | actives 1.2% (n = 300,000) | AID 540256, 2011; calls by dose curve; tested in HEK293 cells; further: potency means the concentration at half of the fitted maximal effect; on the % scale 0 is the no-effect control and ±100 the full control effect; nearly all actives have a fitted effect of over 50% in size
# HCV inh – qHTS Assay for Inhibitors of Hepatitis C Virus (HCV); actives 3.4% (n = 340,000); Huh7.5.1 HCVcc-Cre infection, luciferase reporter, 44 h; Potency, µM (titrated, usually from 41.8 µM), inactives show at the top dose activity change, negative = inhibition, most hits filed as inhibitors; AID 651820, 2012; active means well fitted inhibition curve with a large enough effect; inconclusive means small, poorly fitted or top-dose-only effect, or another doubt; inactive means no such curve, though single readings can be large or run the other way; further: potency means the concentration at half of the fitted maximal effect; on the % scale 0 is the no-effect control and ±100 the full control effect
#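 A cell-based infection assay in which seeded cells (1,000 per well) receive test compound after 4 h, are inoculated with HCVcc-Cre at approximately 0.5 moi, and are incubated 44 h before luminescence detection.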
# Cycloheximide cs – Cycloheximide Counterscreen for Small Molecule Inhibitors of Shiga Toxin; actives 12% (n = 300,000); cell reporter, cycloheximide protein synthesis inhibition counterscreen; max response, %; in the data active means max response mostly above about 13%, no sharp cut-off; inactive means mostly below about 14%; further: read at 38.3 µM for the half of the compounds with a filed dose; 0% is about no effect
# FMDV inh – High Throughput Screening for Foot and Mouth Disease Virus Antivirals; FMDV antiviral cell-based qHTS; Potency, µM (series often up to 57.9 µM), inactives show at the top dose activity change, negative = inhibition, usual class: inhibitors; actives 1.2% (n = 410,000); AID 1159524, 2015; calls by dose curve; tested in HEK293T cells; further: read-out not given here; potency means the concentration at half of the fitted maximal effect; on the % scale 0 is the no-effect control and ±100 the full control effect; nearly all actives have a fitted effect of over 45% in size
# Marburg entry inh – qHTS for inhibitors of binding or entry into cells for Marburg Virus; Potency, µM (doses to about 37.8 µM), without a hit: at the highest dose activity change, negative = inhibition, actives largely listed as inhibitors; actives 1.8% (n = 300,000); Marburg virus pseudotyped entry inhibition, cell reporter; AID 540276, 2011; calls by dose curve; tested in HEK293 cells; further: potency means the concentration at half of the fitted maximal effect; on the % scale 0 is the no-effect control and ±100 the full control effect
# Shiga toxin inh – A qHTS for Small Molecule Inhibitors of Shiga Toxin; Vero cells, Shiga toxin protein synthesis inhibition reporter; inhibition, % at 38.7 µM; actives 9.2% (n = 290,000); AID 2315, 2010; in the data active means inhibition mostly above about 28%, no sharp cut-off; inactive means mostly below about 43%; further: 0% is about no effect
# The depositor's hits bear a star; ? = inconclusive; . = no result shown; ! = not active in a repeat; [ ] = another dose, or the depositor's remark. In the library only some 13% were active in any assay of this set; here they are far more common.
SMILES,Lassa entry inh,HCV inh,Cycloheximide cs,FMDV inh,Marburg entry inh,Shiga toxin inh
CCOc1ccccc1C(=O)Nc1ccc2nc3n(c(=O)c2c1)CCCCC3,.,?,-1.5,3.1%,.,10.4
O=[N+]([O-])c1ccccc1Nc1nc(-c2cccnc2)cs1,.,?,25.7*,0.0%,.,.
CC(=O)Oc1ccc(C)cc1-n1nc2ccccc2n1,10.7%,6.2%,60.5*,29.5%,?,130.9*
O=c1[nH]c(=S)n(Cc2ccc(F)cc2)c(O)c1C=NCc1cccnc1,-13.9%,-0.9%,9.8,-20.8%,-0.1%,-5.3
O=C1c2ccccc2C(=O)C1(CO)c1ccc(OC(F)F)cc1,.,?,53.3*,-53.0%,.,26.8*
CC(=O)N1N=C(c2ccccc2)CC1c1cn(Cc2ccccc2)c2ccccc12 (stereo not drawn),?,25.1µM*,-2.1,31.6µM*,?,-2.8
CC1CCN(C(=O)c2ccc(C(=O)N3CCC(C)CC3)cc2)CC1,.,.,.,.,2.9%,.
COc1ccc(-n2cnc3cc(C(=O)N4CCOCC4)ccc32)cc1,.,15.3%,55.7*,25.3%,.,45.3*
Cc1ccccc1Cn1nnc(-c2cccc(C(=O)O)c2)n1,13µM*,3.4%,56.1*,-51.4%,5.8µM*,123.8*
O=C(Nc1ccc(Cl)cc1)Nc1cccnc1,22.0%,4.0%,37.2*,.,3.2%,55.4*
Cn1c(=O)c(C(=O)NCCc2ccccc2)c(O)c2ccccc21,?,-22.1%,1.7,19.2%,?,9.9
O=C(NCCCN1CCOCC1)c1cc(-c2ccc(F)cc2)nc2ccccc12,.,-16.1%,.,2.4%,.,.
Cc1ccc(N=N/C(=C\O)C(=O)c2ccc(Cl)cc2)cc1,?,10µM*,36.0*,?,?,105.9*
CC(/C=C/c1ccco1)=N\NC(=O)c1cccc(Cl)c1,-5.2%,?,34.8*,19.7%,-6.6%,29.2
CC(C)CN1C(=O)c2ccc(C(=O)Nc3ccccn3)cc2C1=O,15.0%,-0.9%,34.4*,21.5%,18.4%,25.5
Nc1nn2cc(-c3ccccc3)nc2c2ccccc12,?,?,30.5*,8.9%,-18.6%,70.4*
CCOC(=O)CS(=O)(=O)c1ccccc1,11.8%,2.5%,-2.9,22.4%,20.0%,-3.1
COc1ccc2c(c1OC)C(=O)N(c1cccc(C)c1)C2=O,17.3%,6.0%,43.4*,34.6%,10.4%,56.0
CCCN(C(=O)c1cc2c(=O)oc3ccccc3c2s1)c1ccccc1C,2.3%[46.1 µM],.,.,39.8µM*,9.3%[46.1 µM],.
O=C1N=C(N2CCOCC2)S/C1=C1\C(=O)N(Cc2ccccc2)c2ccccc21,4.3%,27.0%,14.6,43.0%,?,23.8
Cc1noc(C)c1C(=O)N1CCC[C@@]2(CCN(Cc3nccs3)C2)C1,.,.,.,-5.4%,.,.
CCC(=O)c1ccc(N2CCCC2)c(F)c1,?,-9.2%,28.2*,40.6%,17.5%,47.6*
CC(=O)OC(C)(C)/C=C/C(=O)C(C)(O)C1[C@H](O)C[C@@]2(C)C3CC=C4C(CC[C@@H](O)C4(C)C)[C@]3(CO)C(=O)C[C@]12C (stereo partly drawn),?,?,-5.7,17.8µM*,0.251µM*,-9.0
O=C(NCC1CCCO1)c1cc2ccccc2[nH]1 (stereo not drawn),?,-4.8%,15.1*,19.4%,17.2%,120.9*
O=c1cc(-c2ccc(F)cc2F)[nH]c2ccccc12,0.6%,0.6%[8.37 µM],-1.3,.,4.6%,-8.0
SMILES,Lassa entry inh,HCV inh,Cycloheximide cs,FMDV inh,Marburg entry inh,Shiga toxin inh
CCOc1ccc(-n2nc3ccc(NC(=O)Cc4ccccc4)cc3n2)cc1,-6.8%[46.1 µM],.,.,22.4µM*,.,.
Cn1cccc1/C=C1\CC(C(C)(C)C)C/C(=C\c2cccn2C)C1=O (stereo not drawn),-19.7%,2.51µM*,-2.1,-19.6%,?,-4.9
CCCCn1c(O)c(C(CC)=NC(C)c2ccccc2)c(=O)[nH]c1=O (stereo not drawn),?,?,-2.8,-27.4%,?,-18.7
CCc1nn(-c2ccccc2)c(N)c1C#N,7.1%,10.7%,-2.8,-1.9%,16.5%[46.1 µM],-7.1
Cc1ccc(C(=O)Oc2cccc(-n3cnnn3)c2)cc1,-29.7%[46.1 µM],3.5%,40.0*,16.6%,1.1%[46.1 µM],57.2*
COc1ccc(C(=O)NNS(=O)(=O)c2ccc(OC)cc2)cc1,.,16.7%,8.2,14.2%,.,-16.1
O=C(O)CCc1nc(-c2ccccc2)c(-c2ccccc2)o1,41.6%,.,-4.7,-13.9%,?,-1.3
O=C(NNc1cccc(Cl)n1)c1ccc(Cl)cc1Cl,18.7%,-8.8%,24.0*,44.5%,?,29.1
CCCCCCn1c(C(C)NC(=O)c2ccco2)nc2ccccc21 (stereo not drawn),-23.9%,-28.0%,11.5*,?,?,4.9
COc1cccc(C2=CC(c3ccccc3)n3nnnc3N2)c1 (stereo not drawn),?,-6.2%,0.6,.,?,2.7
O=C(NCCc1ccccc1)c1ccccc1NC(=O)C1CC=CCC1C(=O)O (stereo not drawn),-12.5%,27.3%,61.3*,34.9%,?,69.8*
COc1ccc(CCNC(=O)CCc2cn(Cc3ccc(C)cc3)c3ccccc23)cc1OC,5.1%[46.1 µM],.,.,-17.8%,.,.
CN1CCC(OC(=O)c2ccccc2)CC1,.,13.2%,2.4,3.8%,.,-3.0
CC1CCC(NC(=O)CN2C(=O)NC3(CCCCCC3)C2=O)CC1 (stereo not drawn),.,-6.9%,.,-5.4%,.,.
CCCn1nc(NC(=O)C2CCCO2)c2cc3cccc(C)c3nc21 (stereo not drawn),-10.9%,11.2µM*,-0.4,2.7%,-5.3%[46.1 µM],6.7
Cc1occc1C(=O)N/N=C/C(Br)=C\c1ccccc1,12.6µM*,?,43.2*,?,?,49.7*
O=C(Nc1cc2c(cc1C(=O)c1ccccc1Cl)OCCO2)c1ccc(Br)cc1,1.9%[46.1 µM],.,.,-10.9%,.,.
CCOC(=O)c1ccc(NC(=O)N2CCN(Cc3cccc(F)c3)CC2)cc1,-4.7%,?,-1.5,-16.2%,5.8%,-4.2
O=C(COC(=O)/C=C/c1nc2ccccc2s1)Nc1cccc2ccccc12,-6.8%,-0.2%,3.1,-15.6%,-3.8%,21.6
Cc1ccc(OCC(=O)Nc2ccncc2)cc1C,.,.,.,-11.0%,.,.
CC(C)c1ccc2[nH]c3c(c2c1)CCCC3=O,-1.2%,?,12.0,9.3%,-7.1%[46.1 µM],-6.6
CC(=O)Nc1ccc(SCC(=O)Nc2sccc2C#N)cc1,18.6%,3.3%,33.2*,41.8%,23.7%[46.1 µM],62.9*
CC(=O)c1nc2ccccc2n1S(=O)(=O)c1ccc(C)cc1,-1.7%,1.9%,22.9*,24.9%,-2.5%,3.1
COc1ccc(OCCCn2ccnc2)cc1,25.7%[46.1 µM],3.5%,4.2,5.4%,-3.3%[46.1 µM],31.4
CC(=O)c1cn(CC(=O)NCc2ccco2)c2ccccc12,19.2%,-29.7%,27.5,-1.0%,-4.6%,129.6*
O=C(NC1CCCC1)C(c1ccncc1)N(Cc1ccco1)C(=O)c1ccc(-c2ccccc2)[nH]1 (stereo not drawn),.,-23.5%,6.8,13.0%,10µM*,32.5
Cn1c(=O)n(C)c2cc(/C=N/NC(=O)c3ccc(Cl)cc3)ccc21,.,-3.5%,1.5,-15.3%,.,9.5
